Results on 2 sequences are retold here after PMC7862700, “An all-to-all approach to the identification of sequence-specific readers for epigenetic DNA modifications on cytosine”.

What all share (assay): DAPPL (digital affinity profiling via proximity ligation, sequencing); 10 mM Tris-HCl pH 7.5, 50 mM NaCl, 1 mM DTT, 4% glycerol, room temperature, 30 min; GST-TFs on glutathione beads, 16-mer random dsDNA library, 0.1% formaldehyde crosslink after washing; high values mean tight binding
In one assay the target is T1, FLI1 (Homo sapiens, UniProt Q01543 1-452).
T1 sequence: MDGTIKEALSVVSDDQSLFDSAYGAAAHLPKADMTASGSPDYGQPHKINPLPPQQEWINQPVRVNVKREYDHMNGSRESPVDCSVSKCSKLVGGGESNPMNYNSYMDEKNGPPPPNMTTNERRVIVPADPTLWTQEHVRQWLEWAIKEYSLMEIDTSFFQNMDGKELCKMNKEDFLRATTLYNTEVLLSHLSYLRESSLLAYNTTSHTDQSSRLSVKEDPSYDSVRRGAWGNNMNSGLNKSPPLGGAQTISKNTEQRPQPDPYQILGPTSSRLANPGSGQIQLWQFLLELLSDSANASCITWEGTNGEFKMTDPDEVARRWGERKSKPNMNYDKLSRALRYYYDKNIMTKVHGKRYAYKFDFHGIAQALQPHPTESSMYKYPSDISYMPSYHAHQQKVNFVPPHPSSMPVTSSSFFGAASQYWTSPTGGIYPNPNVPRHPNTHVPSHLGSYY
The following applies: protein: recombinant; tags: N-terminal GST; dsDNA, one strand shown. The procedure, abridged:
(§1)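 Binding signal is given per hexamer as its read frequency for a factor divided by its frequency in the tag-only sample. GST-fused human transcription factors were expressed in yeast, captured on glutathione beads, barcoded with DNA and pooled with that sample, then incubated with 200 nmole of a 16-mer random double-stranded DNA library in Tris/NaCl/DTT/glycerol buffer for 30 min at room temperature. The pools were then washed, crosslinked, proximity-ligated, amplified by PCR and sequenced on an Illumina NextSeq500.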

In another assay the target is T2, ELK1 (Homo sapiens, UniProt P19419 1-428).
T2 sequence: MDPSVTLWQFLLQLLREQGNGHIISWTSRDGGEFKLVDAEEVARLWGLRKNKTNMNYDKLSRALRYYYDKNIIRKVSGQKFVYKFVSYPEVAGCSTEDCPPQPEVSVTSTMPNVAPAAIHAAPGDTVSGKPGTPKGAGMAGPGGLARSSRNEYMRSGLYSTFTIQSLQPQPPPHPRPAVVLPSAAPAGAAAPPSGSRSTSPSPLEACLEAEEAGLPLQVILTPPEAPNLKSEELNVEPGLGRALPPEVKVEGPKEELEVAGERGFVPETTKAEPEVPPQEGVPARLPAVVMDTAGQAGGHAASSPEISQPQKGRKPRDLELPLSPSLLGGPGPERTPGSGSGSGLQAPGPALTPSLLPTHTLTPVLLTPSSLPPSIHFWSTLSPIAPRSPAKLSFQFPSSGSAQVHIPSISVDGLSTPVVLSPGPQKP
The following applies: protein: recombinant; tags: N-terminal GST; dsDNA, one strand shown. The method in brief:
as §1

The target of another assay is T3, GABPA (Homo sapiens, UniProt Q06546 1-454).
T3 sequence: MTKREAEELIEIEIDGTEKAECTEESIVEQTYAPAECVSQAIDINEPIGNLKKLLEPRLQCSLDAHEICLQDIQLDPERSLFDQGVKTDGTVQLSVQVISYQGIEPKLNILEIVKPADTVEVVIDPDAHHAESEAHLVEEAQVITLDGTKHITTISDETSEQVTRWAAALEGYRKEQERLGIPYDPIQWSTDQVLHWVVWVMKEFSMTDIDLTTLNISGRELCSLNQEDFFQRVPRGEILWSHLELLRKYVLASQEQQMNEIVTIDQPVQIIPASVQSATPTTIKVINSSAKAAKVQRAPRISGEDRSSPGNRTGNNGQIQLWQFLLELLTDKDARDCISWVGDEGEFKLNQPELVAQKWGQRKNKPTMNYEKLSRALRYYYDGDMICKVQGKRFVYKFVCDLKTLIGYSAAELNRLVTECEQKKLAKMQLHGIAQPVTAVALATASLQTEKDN
The following applies: protein: recombinant; tags: N-terminal GST; dsDNA, one strand shown. The procedure, abridged:
as §1

The next assay concerns the target ELF1 (Homo sapiens, UniProt P32519 1-619). The note with it: protein: recombinant; tags: N-terminal GST; dsDNA, one strand shown. The procedure, abridged:
as §1

The next assay deals with T4, EHF (Homo sapiens, UniProt Q9NZC4 1-300).
T4 sequence: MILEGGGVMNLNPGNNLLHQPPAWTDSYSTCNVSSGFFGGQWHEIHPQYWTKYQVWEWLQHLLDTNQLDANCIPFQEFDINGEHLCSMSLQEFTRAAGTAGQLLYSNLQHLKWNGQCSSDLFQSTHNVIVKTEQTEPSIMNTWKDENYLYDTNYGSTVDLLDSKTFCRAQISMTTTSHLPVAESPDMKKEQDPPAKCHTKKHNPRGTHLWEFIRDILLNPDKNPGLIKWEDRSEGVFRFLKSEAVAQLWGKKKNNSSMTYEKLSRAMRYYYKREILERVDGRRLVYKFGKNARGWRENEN
The note with it: protein: recombinant; tags: N-terminal GST; dsDNA, one strand shown. The procedure, abridged:
as §1

The target of a further assay is SPI1 (Homo sapiens, UniProt P17947 1-270). The following applies: protein: recombinant; tags: N-terminal GST; dsDNA, one strand shown. The procedure, abridged:
as §1

The target of the next assay is SPIB (Homo sapiens, UniProt Q01892 1-262). The note with it: protein: recombinant; tags: N-terminal GST; dsDNA, one strand shown. The procedure, abridged:
as §1

A further assay deals with T5, FEV (Homo sapiens, UniProt Q99581 1-238).
T5 sequence: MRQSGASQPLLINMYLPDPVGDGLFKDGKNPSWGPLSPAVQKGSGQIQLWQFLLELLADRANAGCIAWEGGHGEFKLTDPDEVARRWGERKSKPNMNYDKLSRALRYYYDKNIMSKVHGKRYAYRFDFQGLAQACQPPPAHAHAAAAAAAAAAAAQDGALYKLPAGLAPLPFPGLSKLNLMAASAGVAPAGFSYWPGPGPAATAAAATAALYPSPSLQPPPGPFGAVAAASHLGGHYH
The following applies: protein: recombinant; tags: N-terminal GST; dsDNA, one strand shown. The procedure, abridged:
as §1

The next assay addresses ETV5 (Homo sapiens, UniProt P41161 1-510). The note with it: protein: recombinant; tags: N-terminal GST; dsDNA, one strand shown. The procedure, abridged:
as §1

In the next assay the target is HSF1 (Homo sapiens, UniProt Q00613 1-529). The following applies: protein: recombinant; tags: N-terminal GST; chain copies: 3; dsDNA, one strand shown. The procedure, abridged:
as §1

A further assay concerns the target ELF4 (Homo sapiens, UniProt Q99607 1-663). The following applies: protein: recombinant; tags: N-terminal GST; dsDNA, one strand shown. The method in brief:
as §1

The target in the next assay is T6, ELK4 (Homo sapiens, UniProt P28324-2 1-405).
T6 sequence: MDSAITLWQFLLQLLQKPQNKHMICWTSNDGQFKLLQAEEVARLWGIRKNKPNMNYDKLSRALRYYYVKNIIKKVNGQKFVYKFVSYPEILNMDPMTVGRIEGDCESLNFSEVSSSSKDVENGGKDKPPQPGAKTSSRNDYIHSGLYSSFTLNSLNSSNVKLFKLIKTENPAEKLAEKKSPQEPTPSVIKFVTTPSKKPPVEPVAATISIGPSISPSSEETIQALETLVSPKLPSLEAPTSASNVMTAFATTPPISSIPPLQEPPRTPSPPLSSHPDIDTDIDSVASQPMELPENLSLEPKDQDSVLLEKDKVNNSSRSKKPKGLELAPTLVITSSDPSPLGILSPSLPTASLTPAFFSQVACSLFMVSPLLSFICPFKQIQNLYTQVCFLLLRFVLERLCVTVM
The note with it: protein: recombinant; tags: N-terminal GST; dsDNA, one strand shown. The method in brief:
as §1

The next assay has as its target T7, ETV2 (Homo sapiens, UniProt O00321 1-342).
T7 sequence: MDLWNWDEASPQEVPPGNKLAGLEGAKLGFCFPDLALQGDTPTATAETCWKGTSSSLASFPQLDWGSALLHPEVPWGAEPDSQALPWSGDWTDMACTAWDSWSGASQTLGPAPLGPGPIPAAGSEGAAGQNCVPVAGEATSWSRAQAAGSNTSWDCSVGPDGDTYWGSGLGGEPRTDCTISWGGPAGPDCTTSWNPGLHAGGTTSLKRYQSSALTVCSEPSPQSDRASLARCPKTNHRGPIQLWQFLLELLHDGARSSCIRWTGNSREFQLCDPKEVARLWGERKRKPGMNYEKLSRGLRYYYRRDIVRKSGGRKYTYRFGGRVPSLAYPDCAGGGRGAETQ
The note with it: protein: recombinant; tags: N-terminal GST; dsDNA, one strand shown. The method in brief: as §1

The next assay addresses CRX (Homo sapiens, UniProt O43186 1-299). The note with it: protein: recombinant; tags: N-terminal GST; dsDNA, one strand shown. The method in brief:
as §1

For a further assay, the target named is ETV1 (Homo sapiens, UniProt P50549 1-477). The note with it: protein: recombinant; tags: N-terminal GST; dsDNA, one strand shown. The procedure, abridged: as §1
In a further assay the target is T8, ERG (Homo sapiens, UniProt P11308 1-479).
T8 sequence: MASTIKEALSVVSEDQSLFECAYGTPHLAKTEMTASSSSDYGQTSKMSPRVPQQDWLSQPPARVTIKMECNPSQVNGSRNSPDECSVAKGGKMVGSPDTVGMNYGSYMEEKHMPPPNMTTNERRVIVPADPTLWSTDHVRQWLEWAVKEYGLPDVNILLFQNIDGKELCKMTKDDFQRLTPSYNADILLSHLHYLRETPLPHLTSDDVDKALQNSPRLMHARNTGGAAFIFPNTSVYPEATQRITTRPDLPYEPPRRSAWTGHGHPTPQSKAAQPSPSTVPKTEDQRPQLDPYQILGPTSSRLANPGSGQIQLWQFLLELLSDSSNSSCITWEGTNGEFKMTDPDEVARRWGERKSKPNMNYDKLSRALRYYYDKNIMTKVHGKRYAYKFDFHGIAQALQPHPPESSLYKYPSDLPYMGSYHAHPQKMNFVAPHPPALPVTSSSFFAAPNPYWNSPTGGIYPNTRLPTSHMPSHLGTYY
The note with it: protein: recombinant; tags: N-terminal GST; dsDNA, one strand shown. The procedure, abridged: as §1

The next assay has as its target T9, ELK3 (Homo sapiens, UniProt P41970 1-407).
T9 sequence: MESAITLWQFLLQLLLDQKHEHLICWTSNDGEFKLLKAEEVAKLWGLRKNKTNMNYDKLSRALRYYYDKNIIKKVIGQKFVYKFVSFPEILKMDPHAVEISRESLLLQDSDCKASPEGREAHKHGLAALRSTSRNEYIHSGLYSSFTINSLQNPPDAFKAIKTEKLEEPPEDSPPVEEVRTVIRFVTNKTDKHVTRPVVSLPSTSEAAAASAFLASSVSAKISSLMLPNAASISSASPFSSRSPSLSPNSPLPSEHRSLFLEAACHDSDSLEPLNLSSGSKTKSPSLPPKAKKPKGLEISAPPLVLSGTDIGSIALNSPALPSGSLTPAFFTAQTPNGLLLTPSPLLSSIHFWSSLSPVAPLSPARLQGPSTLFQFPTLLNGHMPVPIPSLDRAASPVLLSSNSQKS
The note with it: protein: recombinant; tags: N-terminal GST; dsDNA, one strand shown. The method in brief: as §1

A further assay deals with T10, ELF3 (Homo sapiens, UniProt P78545 1-371).
T10 sequence: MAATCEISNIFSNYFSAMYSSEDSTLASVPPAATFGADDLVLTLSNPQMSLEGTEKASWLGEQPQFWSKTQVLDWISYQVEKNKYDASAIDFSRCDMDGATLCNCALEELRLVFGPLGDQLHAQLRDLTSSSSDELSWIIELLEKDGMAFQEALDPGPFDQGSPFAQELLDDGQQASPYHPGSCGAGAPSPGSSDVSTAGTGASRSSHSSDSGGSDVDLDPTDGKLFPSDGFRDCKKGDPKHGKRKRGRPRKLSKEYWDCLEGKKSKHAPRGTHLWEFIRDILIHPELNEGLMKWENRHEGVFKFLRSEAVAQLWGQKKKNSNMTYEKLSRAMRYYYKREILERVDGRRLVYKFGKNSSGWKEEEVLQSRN
The following applies: protein: recombinant; tags: N-terminal GST; dsDNA, one strand shown. The method in brief:
as §1

Chain of CRX (O43186 whole entry): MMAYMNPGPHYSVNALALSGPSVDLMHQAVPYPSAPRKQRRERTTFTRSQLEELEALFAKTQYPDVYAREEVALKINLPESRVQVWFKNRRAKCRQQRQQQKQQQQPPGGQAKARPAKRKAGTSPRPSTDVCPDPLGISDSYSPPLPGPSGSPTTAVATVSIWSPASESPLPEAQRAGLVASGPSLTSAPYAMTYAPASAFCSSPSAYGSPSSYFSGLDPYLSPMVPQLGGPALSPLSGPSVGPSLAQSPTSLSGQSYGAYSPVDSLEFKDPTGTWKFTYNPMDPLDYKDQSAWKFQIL
Chain of ELF1 (P32519 whole entry): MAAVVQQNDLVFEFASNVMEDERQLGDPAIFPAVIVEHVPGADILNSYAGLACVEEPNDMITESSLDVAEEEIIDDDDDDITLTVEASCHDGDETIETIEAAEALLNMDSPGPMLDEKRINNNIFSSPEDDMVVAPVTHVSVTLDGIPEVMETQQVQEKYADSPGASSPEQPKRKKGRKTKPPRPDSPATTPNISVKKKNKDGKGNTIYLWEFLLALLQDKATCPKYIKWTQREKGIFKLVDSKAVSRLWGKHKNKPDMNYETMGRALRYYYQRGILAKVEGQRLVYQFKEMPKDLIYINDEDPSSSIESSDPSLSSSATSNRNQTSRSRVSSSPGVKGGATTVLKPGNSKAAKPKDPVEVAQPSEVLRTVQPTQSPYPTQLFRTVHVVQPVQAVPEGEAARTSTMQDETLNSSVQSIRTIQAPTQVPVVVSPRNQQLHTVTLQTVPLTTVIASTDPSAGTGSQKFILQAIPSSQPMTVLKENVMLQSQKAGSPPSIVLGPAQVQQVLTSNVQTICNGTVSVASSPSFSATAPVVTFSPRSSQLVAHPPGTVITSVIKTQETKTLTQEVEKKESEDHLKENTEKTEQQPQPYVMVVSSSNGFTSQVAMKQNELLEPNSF
Chain of ETV5 (P41161 whole entry): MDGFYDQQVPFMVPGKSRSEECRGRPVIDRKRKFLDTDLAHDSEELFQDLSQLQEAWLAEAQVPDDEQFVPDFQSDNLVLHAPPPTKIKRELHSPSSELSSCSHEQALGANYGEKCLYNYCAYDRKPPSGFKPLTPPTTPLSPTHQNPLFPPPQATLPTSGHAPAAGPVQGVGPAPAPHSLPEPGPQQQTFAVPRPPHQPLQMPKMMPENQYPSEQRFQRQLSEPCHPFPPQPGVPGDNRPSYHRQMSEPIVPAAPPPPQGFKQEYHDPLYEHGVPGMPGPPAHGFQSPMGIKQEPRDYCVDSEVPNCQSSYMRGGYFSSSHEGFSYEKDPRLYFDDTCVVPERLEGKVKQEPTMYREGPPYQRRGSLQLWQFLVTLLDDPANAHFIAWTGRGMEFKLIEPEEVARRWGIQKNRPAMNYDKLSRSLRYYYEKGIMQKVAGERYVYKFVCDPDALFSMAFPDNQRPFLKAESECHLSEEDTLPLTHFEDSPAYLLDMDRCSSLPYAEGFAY
Chain of ETV1 (P50549 whole entry): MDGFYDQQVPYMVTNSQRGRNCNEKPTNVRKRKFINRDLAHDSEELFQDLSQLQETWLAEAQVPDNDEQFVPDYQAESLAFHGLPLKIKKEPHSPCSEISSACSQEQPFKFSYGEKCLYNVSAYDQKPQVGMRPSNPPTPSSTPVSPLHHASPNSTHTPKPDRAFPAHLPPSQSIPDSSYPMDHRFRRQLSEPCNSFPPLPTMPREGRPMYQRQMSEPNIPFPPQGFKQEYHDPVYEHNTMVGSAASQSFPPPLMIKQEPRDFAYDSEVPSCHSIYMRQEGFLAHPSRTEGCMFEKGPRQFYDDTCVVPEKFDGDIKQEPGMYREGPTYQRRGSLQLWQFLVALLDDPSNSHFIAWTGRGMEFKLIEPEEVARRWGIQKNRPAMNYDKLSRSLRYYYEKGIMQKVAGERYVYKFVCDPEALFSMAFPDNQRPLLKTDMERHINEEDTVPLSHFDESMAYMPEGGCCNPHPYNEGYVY
Chain of HSF1 (Q00613 whole entry): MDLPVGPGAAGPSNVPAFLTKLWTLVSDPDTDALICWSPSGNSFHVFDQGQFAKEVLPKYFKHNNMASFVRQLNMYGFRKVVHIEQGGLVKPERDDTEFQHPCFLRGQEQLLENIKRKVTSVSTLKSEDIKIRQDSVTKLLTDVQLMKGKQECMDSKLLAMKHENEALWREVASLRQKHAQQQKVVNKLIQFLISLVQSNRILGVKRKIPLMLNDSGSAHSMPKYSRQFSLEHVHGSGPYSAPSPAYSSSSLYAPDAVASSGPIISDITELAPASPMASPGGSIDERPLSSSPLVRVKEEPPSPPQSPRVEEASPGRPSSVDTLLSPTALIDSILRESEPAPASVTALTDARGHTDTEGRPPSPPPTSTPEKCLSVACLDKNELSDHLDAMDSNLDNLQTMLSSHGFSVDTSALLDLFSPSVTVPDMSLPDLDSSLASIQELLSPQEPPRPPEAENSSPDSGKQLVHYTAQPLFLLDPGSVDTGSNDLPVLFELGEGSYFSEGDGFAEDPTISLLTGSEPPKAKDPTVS
Chain of SPIB (Q01892 whole entry): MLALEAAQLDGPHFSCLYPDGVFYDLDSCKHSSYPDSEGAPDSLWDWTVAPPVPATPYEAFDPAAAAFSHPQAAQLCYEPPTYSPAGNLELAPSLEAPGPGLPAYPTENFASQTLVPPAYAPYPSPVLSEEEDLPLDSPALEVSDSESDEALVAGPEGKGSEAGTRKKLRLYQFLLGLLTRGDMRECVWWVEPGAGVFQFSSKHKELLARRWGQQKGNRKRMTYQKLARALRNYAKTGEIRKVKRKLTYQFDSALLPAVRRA
Chain of ELF4 (Q99607 whole entry): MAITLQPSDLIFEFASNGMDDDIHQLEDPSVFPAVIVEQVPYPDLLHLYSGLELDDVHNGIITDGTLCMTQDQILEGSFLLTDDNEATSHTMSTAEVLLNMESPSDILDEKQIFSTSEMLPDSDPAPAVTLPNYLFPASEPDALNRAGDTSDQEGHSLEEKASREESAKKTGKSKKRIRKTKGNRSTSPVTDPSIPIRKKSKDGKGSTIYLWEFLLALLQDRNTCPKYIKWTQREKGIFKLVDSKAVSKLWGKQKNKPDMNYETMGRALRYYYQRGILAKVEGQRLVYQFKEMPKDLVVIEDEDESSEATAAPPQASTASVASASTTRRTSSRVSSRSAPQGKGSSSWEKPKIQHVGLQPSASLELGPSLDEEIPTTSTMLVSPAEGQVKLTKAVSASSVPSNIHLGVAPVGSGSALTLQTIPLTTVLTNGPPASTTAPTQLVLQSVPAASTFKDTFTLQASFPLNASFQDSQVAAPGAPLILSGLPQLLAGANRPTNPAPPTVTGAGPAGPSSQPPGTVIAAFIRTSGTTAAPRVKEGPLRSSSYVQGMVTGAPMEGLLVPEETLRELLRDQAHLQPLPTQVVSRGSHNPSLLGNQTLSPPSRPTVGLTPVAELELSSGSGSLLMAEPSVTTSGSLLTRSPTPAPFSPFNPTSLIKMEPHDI

Regarding AGATAA, the binding signal with FLI1 was 1.09 fold enrichment (6-mer frequency, TF over GST control); with ELK1 it was 1.07 fold enrichment (6-mer frequency, TF over GST control); with GABPA it was 1.09 fold enrichment (6-mer frequency, TF over GST control); with ELF1 it was 1.01 fold enrichment (6-mer frequency, TF over GST control); with EHF, 1.03 fold enrichment (6-mer frequency, TF over GST control); in the assay with SPI1 it was 1.01 fold enrichment (6-mer frequency, TF over GST control). The binding signal with SPIB is 1.12 fold enrichment (6-mer frequency, TF over GST control); with FEV, 1.01 fold enrichment (6-mer frequency, TF over GST control); with ETV5 it was 1.01 fold enrichment (6-mer frequency, TF over GST control); in the assay with HSF1, 1.68 fold enrichment (6-mer frequency, TF over GST control); with ELF4, 1.09 fold enrichment (6-mer frequency, TF over GST control); in the assay with ELK4, 1.08 fold enrichment (6-mer frequency, TF over GST control). Moreover, the binding signal in the assay with ETV2 is 1.17 fold enrichment (6-mer frequency, TF over GST control); with CRX, 2 fold enrichment (6-mer frequency, TF over GST control); with ETV1, 1.04 fold enrichment (6-mer frequency, TF over GST control).

With GGCTTA, the binding signal was 1.05 fold enrichment (6-mer frequency, TF over GST control) in the assay with FLI1; 1.17 fold enrichment (6-mer frequency, TF over GST control) with GABPA; 1.04 fold enrichment (6-mer frequency, TF over GST control) with ERG; 1.08 fold enrichment (6-mer frequency, TF over GST control) in the assay with ELF1; 1.02 fold enrichment (6-mer frequency, TF over GST control) with EHF; 1.02 fold enrichment (6-mer frequency, TF over GST control) with SPI1. The binding signal with ELK3 is 1.01 fold enrichment (6-mer frequency, TF over GST control); with FEV, 1.08 fold enrichment (6-mer frequency, TF over GST control); with ETV5 it was 1.03 fold enrichment (6-mer frequency, TF over GST control); with HSF1, 2.04 fold enrichment (6-mer frequency, TF over GST control); with ELK4, 1.16 fold enrichment (6-mer frequency, TF over GST control); with ELF3, 1.14 fold enrichment (6-mer frequency, TF over GST control). The binding signal with CRX is 3.34 fold enrichment (6-mer frequency, TF over GST control); with ETV1, 1.11 fold enrichment (6-mer frequency, TF over GST control).
